# Reference: PubChem BioAssay (EPA / NIEHS)
# Records with an inconclusive call do not appear. Calls of active or inactive are those of the source. How the source made its calls, unless noted: active means hit-call score of the fitted dose curve at least 0.9, where 1 is the maximum; inactive means score below 0.9.
# Tests used:
# [1] = biological target: Glucocorticoid receptor (Homo sapiens) (UniProt P04150); experiment: ATG_GR_TRANS: Attagene TRANS-FACTORIAL HepG2 Assay for human Glucocorticoid Receptor (GR) (AID 2282978; active means hit-call score of the fitted dose curve at least 0.9, where 1 is the maximum;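 further: activators score as hits since higher reporter transcript over DMSO is fitted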); settings: HepG2 Attagene TRANS GR reporter, mRNA transcription
# Chain of Glucocorticoid receptor (Homo sapiens) (P04150 whole entry, looked up): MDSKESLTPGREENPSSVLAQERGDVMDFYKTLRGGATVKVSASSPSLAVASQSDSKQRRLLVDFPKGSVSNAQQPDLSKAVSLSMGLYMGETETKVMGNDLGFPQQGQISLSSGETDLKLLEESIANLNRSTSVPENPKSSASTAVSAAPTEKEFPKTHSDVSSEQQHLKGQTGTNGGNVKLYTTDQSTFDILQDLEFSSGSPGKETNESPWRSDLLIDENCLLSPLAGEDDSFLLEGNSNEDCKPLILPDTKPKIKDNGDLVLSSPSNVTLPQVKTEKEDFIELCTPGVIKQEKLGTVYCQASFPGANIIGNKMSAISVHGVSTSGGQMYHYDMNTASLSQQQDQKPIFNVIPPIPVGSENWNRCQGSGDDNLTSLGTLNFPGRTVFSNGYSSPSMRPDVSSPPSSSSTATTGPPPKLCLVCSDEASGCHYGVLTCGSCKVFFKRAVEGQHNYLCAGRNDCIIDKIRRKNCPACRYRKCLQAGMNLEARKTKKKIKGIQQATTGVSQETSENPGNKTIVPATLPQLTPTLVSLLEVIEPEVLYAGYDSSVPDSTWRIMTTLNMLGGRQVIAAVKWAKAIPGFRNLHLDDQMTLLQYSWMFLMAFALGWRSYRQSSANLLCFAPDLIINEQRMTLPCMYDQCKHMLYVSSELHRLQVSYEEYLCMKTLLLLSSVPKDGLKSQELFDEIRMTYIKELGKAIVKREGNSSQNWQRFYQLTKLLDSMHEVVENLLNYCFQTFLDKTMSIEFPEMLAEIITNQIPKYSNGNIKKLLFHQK
# How it was run: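 Multiplexed TRANS reporter system, HepG2; 24 h exposure; RNA → oligo(dT) RT → reporter-specific PCR → 6-FAM primer extension → HpaI cut → CE fluorescence. Gain-of-signal vs DMSO.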
# [2] = biological target: Hepatocyte nuclear factor 4-alpha (Homo sapiens) (UniProt P41235); experiment: ATG_HNF4a_TRANS: Attagene TRANS-FACTORIAL HepG2 Assay for human Hepatocyte Nuclear Factor 4 alpha (HNF4a) (AID 2282982; active means hit-call score of the fitted dose curve at least 0.9, where 1 is the maximum); settings: HepG2 HNF4a transactivation reporter, mRNA readout
# Chain of Hepatocyte nuclear factor 4-alpha (Homo sapiens) (P41235 whole entry, looked up, the tested form may be a part): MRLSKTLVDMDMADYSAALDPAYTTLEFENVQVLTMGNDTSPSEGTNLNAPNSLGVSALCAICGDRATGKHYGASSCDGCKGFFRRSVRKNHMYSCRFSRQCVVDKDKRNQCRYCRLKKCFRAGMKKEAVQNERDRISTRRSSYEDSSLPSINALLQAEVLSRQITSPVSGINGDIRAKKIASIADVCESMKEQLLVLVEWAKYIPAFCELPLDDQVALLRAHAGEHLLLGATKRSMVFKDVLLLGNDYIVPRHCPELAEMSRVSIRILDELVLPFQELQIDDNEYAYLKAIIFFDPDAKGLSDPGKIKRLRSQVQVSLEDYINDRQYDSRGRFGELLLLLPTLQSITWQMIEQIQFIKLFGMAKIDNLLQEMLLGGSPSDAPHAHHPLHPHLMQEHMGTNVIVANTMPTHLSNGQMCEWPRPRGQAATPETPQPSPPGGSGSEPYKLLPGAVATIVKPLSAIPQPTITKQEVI
# How it was run: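 Readout is fluorescent reporter-transcript fragments resolved by capillary electrophoresis after RT-PCR from HepG2 cells dosed for 24 h. Cells carried transfected GAL4-UAS reporter constructs measuring exogenous NR-GAL4 chimera activity; DMSO served as baseline.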
# [3] = ATG_M_06_TRANS: Attagene TRANS-FACTORIAL HepG2 Assay for M06 Transcription Factor (Internal Marker) (AID 2282983; active means hit-call score of the fitted dose curve at least 0.9, where 1 is the maximum;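 further: reporter transcript level by RT-PCR then capillary electrophoresis fluorescence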); settings: HepG2 Attagene TRANS M06 internal marker reporter
# How it was run: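 HepG2 cells transiently transfected with multiplexed GAL4-UAS reporter transcription units; after 24 h compound exposure, reporter mRNA measured by RT-PCR, FAM-labelled primer extension, HpaI digestion and capillary electrophoresis. Gain-of-signal fitted versus DMSO baseline; background control readout.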
# [4] = ATG_M_32_TRANS: Attagene TRANS-FACTORIAL HepG2 Assay for M32 Transcription Factor (Internal Marker) (AID 2282984; active means hit-call score of the fitted dose curve at least 0.9, where 1 is the maximum); settings: HepG2 Attagene TRANS M32 internal marker reporter
# How it was run: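 Measures reporter mRNA induction in human HepG2 liver cells after 24 h chemical treatment. Transcripts from transiently transfected GAL4-UAS reporter units are amplified, fluorescently labelled and sized by capillary electrophoresis; gain of signal relative to DMSO.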
# [5] = biological target: Transcriptional activator Myb (Homo sapiens) (UniProt P10242); experiment: ATG_Myb_CIS: Attagene CIS-FACTORIAL HepG2 Assay for human Myeloblastosis (Myb) Proto-Oncogene Transcription Factor (AID 2282986); settings: HepG2 Attagene CIS-FACTORIAL Myb reporter transcription; actives raise or lower the signal
# Chain of Transcriptional activator Myb (Homo sapiens) (P10242 whole entry, looked up): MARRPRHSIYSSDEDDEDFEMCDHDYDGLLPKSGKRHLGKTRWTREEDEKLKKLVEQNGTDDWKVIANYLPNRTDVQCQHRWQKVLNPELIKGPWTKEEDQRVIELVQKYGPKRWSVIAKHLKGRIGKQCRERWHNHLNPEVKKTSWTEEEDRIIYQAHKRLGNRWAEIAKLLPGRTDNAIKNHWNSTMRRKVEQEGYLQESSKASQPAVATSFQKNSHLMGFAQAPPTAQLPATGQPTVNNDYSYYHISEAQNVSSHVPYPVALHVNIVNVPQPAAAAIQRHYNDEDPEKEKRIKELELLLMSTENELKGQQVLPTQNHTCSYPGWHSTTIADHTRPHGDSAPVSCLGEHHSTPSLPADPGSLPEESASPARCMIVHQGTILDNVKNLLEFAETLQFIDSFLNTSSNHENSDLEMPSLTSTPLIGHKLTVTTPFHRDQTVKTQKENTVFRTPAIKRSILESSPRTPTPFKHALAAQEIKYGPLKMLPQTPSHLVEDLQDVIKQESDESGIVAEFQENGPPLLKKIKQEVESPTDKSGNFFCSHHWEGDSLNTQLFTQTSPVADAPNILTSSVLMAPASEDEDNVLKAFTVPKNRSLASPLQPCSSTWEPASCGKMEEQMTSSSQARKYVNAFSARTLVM
# How it was run: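 Endogenous transcription factor activity at a Myb-responsive cis element is reported in human liver HepG2 cells after 24 h chemical treatment. Reporter mRNA is detected by RT-PCR and capillary electrophoresis fluorescence, with DMSO as baseline.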
# [6] = biological target: Nuclear respiratory factor 1 (Homo sapiens) (UniProt Q16656); experiment: ATG_NRF1_CIS: Attagene CIS-FACTORIAL HepG2 Assay for human Nuclear Respiratory Factor 1 (NRF1) Orphan Gene (AID 2282987); settings: HepG2 NRF1 cis-element reporter, Attagene multiplex; actives raise or lower the signal
# Chain of Nuclear respiratory factor 1 (Homo sapiens) (Q16656 whole entry, looked up): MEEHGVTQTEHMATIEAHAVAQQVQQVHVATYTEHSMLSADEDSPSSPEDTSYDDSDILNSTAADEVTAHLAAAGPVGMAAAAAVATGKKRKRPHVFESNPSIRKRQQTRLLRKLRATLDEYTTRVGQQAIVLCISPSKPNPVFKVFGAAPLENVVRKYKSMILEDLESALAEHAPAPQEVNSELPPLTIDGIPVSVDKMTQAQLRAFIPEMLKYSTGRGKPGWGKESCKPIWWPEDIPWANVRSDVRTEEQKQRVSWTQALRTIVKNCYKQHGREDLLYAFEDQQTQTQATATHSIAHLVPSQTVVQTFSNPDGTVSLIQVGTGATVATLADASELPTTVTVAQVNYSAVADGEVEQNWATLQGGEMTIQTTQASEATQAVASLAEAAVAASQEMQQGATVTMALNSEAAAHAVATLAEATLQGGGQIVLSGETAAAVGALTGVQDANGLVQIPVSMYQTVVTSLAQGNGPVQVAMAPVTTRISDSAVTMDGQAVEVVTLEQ
# How it was run: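 Human hepatoma HepG2 cells carrying transfected promoter-regulated reporter units were incubated with test chemicals for 24 h. Reporter transcripts were measured by RT-PCR plus capillary electrophoresis, and endpoints derived by bidirectional fitting with DMSO as baseline.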
# [7] = ATG_NFI_CIS: Attagene CIS-FACTORIAL HepG2 Assay for human Nuclear Factor I (NFI) (AID 2282989); settings: HepG2 cis-regulatory reporter, NFI response element transcription; actives raise or lower the signal
# How it was run: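 HepG2 cells transiently transfected with cis-element-driven multiplexed reporter transcription units, dosed for 24 h. Reporter mRNA quantified by RT-PCR, fluorescent labelling, HpaI digestion and capillary electrophoresis; bidirectional fit versus DMSO baseline.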
# [8] = biological target: Myc proto-oncogene protein (Homo sapiens) (UniProt P01106); experiment: ATG_Myc_CIS: Attagene CIS-FACTORIAL HepG2 Assay for human Myelocytomatosis (Myc) Proto-Oncogene Transcription Factor (AID 2282990); settings: HepG2, Attagene cis-reporter transcription factor activity; actives raise or lower the signal
# Chain of Myc proto-oncogene protein (Homo sapiens) (P01106 whole entry, looked up): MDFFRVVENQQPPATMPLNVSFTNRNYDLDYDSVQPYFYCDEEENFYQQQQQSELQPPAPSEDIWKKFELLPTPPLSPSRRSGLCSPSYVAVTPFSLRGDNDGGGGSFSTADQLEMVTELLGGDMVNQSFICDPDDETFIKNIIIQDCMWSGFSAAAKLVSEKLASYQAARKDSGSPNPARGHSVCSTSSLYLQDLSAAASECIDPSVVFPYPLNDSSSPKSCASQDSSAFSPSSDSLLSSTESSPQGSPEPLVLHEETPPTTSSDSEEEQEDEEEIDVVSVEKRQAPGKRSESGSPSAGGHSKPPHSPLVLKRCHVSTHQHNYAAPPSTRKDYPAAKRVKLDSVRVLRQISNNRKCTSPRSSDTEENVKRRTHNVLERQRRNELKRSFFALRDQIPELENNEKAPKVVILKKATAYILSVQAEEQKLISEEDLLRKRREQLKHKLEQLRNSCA
# How it was run: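 Cells of the HepG2 human liver line bear multiple cis-driven reporter transcription units. Reporter mRNA after 24 h exposure is reverse-transcribed, amplified, labelled and resolved by capillary electrophoresis, with gain- or loss-of-signal fitting relative to DMSO.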
# [9] = ATG_NRF2_ARE_CIS: Attagene CIS-FACTORIAL HepG2 Assay for human Nuclear Factor Erythroid 2 Related Factor 2 (NFR2) response to Antioxidant Response Elements (ARE) (AID 2282992); settings: HepG2 Attagene ARE/NRF2 reporter, transcription factor activity; actives raise or lower the signal;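 on AC50: reporter mRNA level measured by RT-PCR and capillary electrophoresis fluorescence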
# How it was run: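 Cis-factorial assay: transfected HepG2 reporter library, 24 h dosing, mRNA readout via RT-PCR/CE; DMSO-referenced bidirectional analysis.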
# [10] = biological target: Cellular tumor antigen p53 (Homo sapiens) (UniProt P04637); experiment: ATG_p53_CIS: Attagene CIS-FACTORIAL HepG2 Assay for human p53 Transcription Factor (AID 2282994); settings: HepG2 p53 cis-element reporter, Attagene mRNA; actives raise or lower the signal
# Chain of Cellular tumor antigen p53 (Homo sapiens) (P04637 whole entry, looked up): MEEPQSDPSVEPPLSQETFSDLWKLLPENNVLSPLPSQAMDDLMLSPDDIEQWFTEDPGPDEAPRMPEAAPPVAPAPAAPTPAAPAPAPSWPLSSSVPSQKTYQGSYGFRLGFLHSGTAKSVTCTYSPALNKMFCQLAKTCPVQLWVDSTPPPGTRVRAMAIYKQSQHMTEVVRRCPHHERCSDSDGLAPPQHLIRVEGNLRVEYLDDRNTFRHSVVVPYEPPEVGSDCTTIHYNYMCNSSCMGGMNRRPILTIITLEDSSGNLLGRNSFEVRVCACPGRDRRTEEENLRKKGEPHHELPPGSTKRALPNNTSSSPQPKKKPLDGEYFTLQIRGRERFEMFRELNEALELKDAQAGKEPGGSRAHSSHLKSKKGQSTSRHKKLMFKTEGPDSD
# How it was run: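 Using HepG2 hepatoma cells carrying cis-acting multiplexed reporters, mRNA induction is detected after a 24 h exposure. Gain- and loss-of-signal responses are fitted relative to DMSO-treated cells.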
# [11] = BSK_3C_TissueFactor: BioMAP Diversity Plus: 3C Assay for Tissue Factor Biomarker Activity (AID 2282997); settings: BioMAP 3C HUVEC, tissue factor biomarker readout; actives raise or lower the signal
# How it was run: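 Primary human umbilical vein endothelial cells in the 3C system were exposed to test chemical for 24 h, then Tissue Factor measured by ELISA. Activity was fitted bidirectionally against DMSO as negative control and baseline.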
# [12] = BSK_3C_uPAR: BioMAP Diversity Plus: 3C Assay for Urokinase-type plasminogen activator receptor (uPAR) Biomarker Activity (AID 2282998); settings: BioMAP 3C HUVEC, uPAR biomarker ELISA; actives raise or lower the signal
# How it was run: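 Human umbilical vein endothelial primary cells were exposed to test chemical for 24 h. Cell-surface uPAR was then quantified by ELISA, and responses were fitted bidirectionally against DMSO as negative control and baseline.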
# [13] = BSK_3C_VCAM1: BioMAP Diversity Plus: 3C Assay for Vascular cell adhesion molecule 1 (VCAM1) Biomarker Activity (AID 2282999); settings: BioMAP 3C HUVEC, VCAM1 ELISA, cytokine-stimulated; actives raise or lower the signal
# How it was run: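 Endothelial cells from human umbilical vein are treated with test chemical. At 24 h, VCAM-1 is measured by ELISA, and responses in either direction are fitted relative to DMSO.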
# [14] = ATG_NF_kB_CIS: Attagene CIS-FACTORIAL HepG2 Assay for human Nuclear Factor Kappa B (NF-kB) (AID 2282991); settings: HepG2 Attagene cis-factorial NF-kB reporter mRNA; actives raise or lower the signal
# How it was run: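 Multiplexed cis-reporter assay in transiently transfected HepG2. 24 h treatment; RNA isolated, RT-PCR, labelled fragments resolved by CE. DMSO baseline.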
# [15] = ATG_Oct_MLP_CIS: Attagene CIS-FACTORIAL HepG2 Assay for human Octamer-Binding Transcription Factor (Oct) (AID 2282993); settings: HepG2 Attagene cis-factorial Oct reporter, mRNA; actives raise or lower the signal
# How it was run: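 HepG2 cells transiently transfected with cis-promoter-driven multiplexed reporter transcription units, dosed for 24 h. Reporter mRNA quantified by RT-PCR, fluorescent labelling, HpaI digestion and capillary electrophoresis; bidirectional fits versus DMSO baseline.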
# [16] = biological target: Nuclear receptor subfamily 4 group A member 2 (Homo sapiens) (UniProt P43354); experiment: ATG_NURR1_TRANS: Attagene TRANS-FACTORIAL HepG2 Assay for human Nuclear Receptor Related Protein 1 (NURR1) (AID 2282985; active means hit-call score of the fitted dose curve at least 0.9, where 1 is the maximum); settings: HepG2 Attagene TRANS reporter, mRNA readout
# Chain of Nuclear receptor subfamily 4 group A member 2 (Homo sapiens) (P43354 whole entry, looked up, the tested form may be a part): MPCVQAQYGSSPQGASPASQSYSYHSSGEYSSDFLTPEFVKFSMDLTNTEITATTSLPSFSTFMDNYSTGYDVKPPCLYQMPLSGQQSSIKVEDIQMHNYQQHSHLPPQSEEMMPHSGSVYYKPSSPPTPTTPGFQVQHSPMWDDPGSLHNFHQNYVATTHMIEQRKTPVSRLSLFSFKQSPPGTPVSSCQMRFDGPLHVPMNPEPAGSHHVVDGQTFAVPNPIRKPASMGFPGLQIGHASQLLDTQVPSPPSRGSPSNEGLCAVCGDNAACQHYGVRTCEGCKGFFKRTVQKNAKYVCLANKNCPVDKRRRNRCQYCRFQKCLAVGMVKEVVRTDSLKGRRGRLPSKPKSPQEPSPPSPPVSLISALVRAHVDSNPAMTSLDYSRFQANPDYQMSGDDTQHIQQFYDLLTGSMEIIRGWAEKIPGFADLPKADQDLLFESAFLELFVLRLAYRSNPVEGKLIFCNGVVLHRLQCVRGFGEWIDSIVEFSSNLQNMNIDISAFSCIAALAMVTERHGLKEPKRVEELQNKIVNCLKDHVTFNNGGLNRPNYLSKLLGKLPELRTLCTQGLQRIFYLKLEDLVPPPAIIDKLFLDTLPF
# How it was run: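 Transient transfection of HepG2, human liver cells, with multiple GAL4-UAS reporter transcription units. Cells dosed 24 h, RNA isolated, reverse-transcribed, PCR-amplified, FAM-labelled, HpaI-digested, sized by capillary electrophoresis. DMSO served as negative control.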
# [17] = biological target: Oxysterols receptor LXR-beta (Homo sapiens) (UniProt P55055); experiment: ATG_LXRb_TRANS: Attagene TRANS-FACTORIAL HepG2 Assay for human Liver X Receptor beta (LXRb) (AID 2282981; active means hit-call score of the fitted dose curve at least 0.9, where 1 is the maximum); settings: HepG2 Attagene TRANS GAL4-LXRb reporter, mRNA
# Chain of Oxysterols receptor LXR-beta (Homo sapiens) (P55055 whole entry, looked up, the tested form may be a part): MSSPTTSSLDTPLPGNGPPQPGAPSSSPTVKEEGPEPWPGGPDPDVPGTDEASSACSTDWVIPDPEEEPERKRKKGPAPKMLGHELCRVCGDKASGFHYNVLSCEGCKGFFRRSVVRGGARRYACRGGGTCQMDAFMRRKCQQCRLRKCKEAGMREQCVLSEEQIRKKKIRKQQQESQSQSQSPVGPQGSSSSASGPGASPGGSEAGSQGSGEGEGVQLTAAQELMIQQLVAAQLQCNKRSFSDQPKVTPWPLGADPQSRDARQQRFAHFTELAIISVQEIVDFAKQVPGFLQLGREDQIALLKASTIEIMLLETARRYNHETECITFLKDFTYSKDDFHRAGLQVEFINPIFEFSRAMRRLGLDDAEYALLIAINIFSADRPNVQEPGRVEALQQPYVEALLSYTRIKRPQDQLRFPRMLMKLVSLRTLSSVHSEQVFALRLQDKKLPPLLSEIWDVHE
# How it was run: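 Transient transfection HepG2 (multiplexed RTUs, GAL4-UAS); NR-Gal4 chimera; 24 h exposure; RNA → RT-PCR → 6-FAM primer extension → HpaI → CE; increase vs DMSO.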
# [18] = biological target: Oxysterols receptor LXR-alpha (Homo sapiens) (UniProt Q13133); experiment: ATG_LXRa_TRANS: Attagene TRANS-FACTORIAL HepG2 Assay for human Liver X Receptor alpha (LXRa) (AID 2282980; active means hit-call score of the fitted dose curve at least 0.9, where 1 is the maximum); settings: HepG2 Attagene TRANS reporter, LXRa transactivation
# Chain of Oxysterols receptor LXR-alpha (Homo sapiens) (Q13133 whole entry, looked up, the tested form may be a part): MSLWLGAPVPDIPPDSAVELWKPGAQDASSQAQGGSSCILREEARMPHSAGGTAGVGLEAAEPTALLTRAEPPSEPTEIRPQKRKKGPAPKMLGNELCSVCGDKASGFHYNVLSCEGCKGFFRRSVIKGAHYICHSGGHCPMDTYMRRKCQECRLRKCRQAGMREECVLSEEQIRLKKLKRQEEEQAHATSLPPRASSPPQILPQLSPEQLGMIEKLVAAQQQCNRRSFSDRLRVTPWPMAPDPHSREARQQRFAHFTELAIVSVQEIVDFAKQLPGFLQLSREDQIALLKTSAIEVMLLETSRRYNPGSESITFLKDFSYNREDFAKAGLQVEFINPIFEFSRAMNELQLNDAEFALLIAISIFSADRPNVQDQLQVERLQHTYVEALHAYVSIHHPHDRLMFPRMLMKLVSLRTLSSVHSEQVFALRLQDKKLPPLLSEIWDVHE
# How it was run: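 HepG2 cells were transiently transfected with multiplexed reporter units driven by chimeric LXRa–GAL4 fusion proteins, then dosed for 24 h. Reporter mRNA was quantified by RT-PCR, fluorescent labelling and capillary electrophoresis; gain of signal fitted against DMSO baseline.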
compound,measurement,setting,value
Nc1ccc(-c2ccc(N)cc2)cc1,outcome,[1],inactive
same,outcome,[2],inactive
same,outcome,[3],inactive
same,outcome,[4],inactive
same,outcome,[5],inactive
same,outcome,[6],inactive
same,outcome,[7],inactive
same,outcome,[8],inactive
same,outcome,[9],inactive
same,outcome,[10],inactive
same,AC50,[11],3.97 µM (active)
same,outcome,[12],inactive
same,outcome,[13],inactive
ClC1=C(Cl)[C@]2(Cl)[C@@H]3[C@@H]4C[C@@H]([C@H]5O[C@@H]45)[C@@H]3[C@@]1(Cl)C2(Cl)Cl,outcome,[1],inactive
same,outcome,[3],inactive
same,outcome,[4],inactive
same,outcome,[5],inactive
same,outcome,[6],inactive
same,outcome,[7],inactive
same,outcome,[8],inactive
same,outcome,[14],inactive
same,AC50,[9],112 µM (active)
same,outcome,[15],inactive
same,outcome,[10],inactive
same,outcome,[11],inactive
same,outcome,[12],inactive
same,outcome,[13],inactive
CCOCCOC(C)=O,outcome,[3],inactive
same,outcome,[16],inactive
same,outcome,[5],inactive
same,outcome,[6],inactive
same,outcome,[7],inactive
same,outcome,[8],inactive
same,outcome,[9],inactive
same,outcome,[10],inactive
same,outcome,[11],inactive
same,outcome,[12],inactive
same,outcome,[13],inactive
ClC1=C(Cl)[C@]2(Cl)[C@@H]3[C@@H](Cl)[C@H]4O[C@H]4[C@@H]3C1(Cl)C2(Cl)Cl,outcome,[1],inactive
same,outcome,[17],inactive
same,outcome,[3],inactive
same,outcome,[5],inactive
same,AC50,[6],150 µM (active)
same,AC50,[7],65.1 µM (active)
same,outcome,[8],inactive
same,outcome,[14],inactive
same,AC50,[9],28.4 µM (active)
same,AC50,[15],60 µM (active)
same,AC50,[10],100 µM (active)
same,outcome,[11],inactive
same,outcome,[12],inactive
same,outcome,[13],inactive
Cc1ccccc1CO[C@@H]1C[C@@]2(C(C)C)CC[C@]1(C)O2,AC50,[18],32 µM (active)
same,outcome,[17],inactive
same,outcome,[3],inactive
same,outcome,[4],inactive
same,outcome,[16],inactive
same,outcome,[5],inactive
same,outcome,[6],inactive
same,outcome,[7],inactive
same,outcome,[8],inactive
same,outcome,[14],inactive
same,AC50,[9],2.86 µM (active)
same,outcome,[15],inactive
same,outcome,[11],inactive
same,outcome,[12],inactive
same,outcome,[13],inactive
CC#Cc1cc(C)nc(Nc2ccccc2)n1,outcome,[1],inactive
same,outcome,[17],inactive
same,outcome,[3],inactive
same,outcome,[4],inactive
same,outcome,[16],inactive
same,outcome,[5],inactive
same,outcome,[6],inactive
same,outcome,[7],inactive
same,outcome,[8],inactive
same,outcome,[14],inactive
same,AC50,[9],56.5 µM (active)
same,outcome,[15],inactive
same,outcome,[10],inactive
same,outcome,[11],inactive
same,outcome,[12],inactive
same,outcome,[13],inactive
